Assay results from PubChem BioAssay AID1053173 (Broad Institute, 2014).
The campaign covered roughly 1,500 compounds. About 390 (26%) were called active. How the calls were made is not given here. These entries were drawn from the full list. Measured potencies and affinities stand elsewhere.

The compounds below were run against Histone-lysine N-methyltransferase NSD2 (Homo sapiens) (UniProt O96028) (assay: blockers of NSD2 H4 peptide methylation – biochemical, AlphaScreen, cherry-picked samples, dose response (AID 1053173;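 further: 0% = neutral control wells and -100% = positive control wells on each plate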)). Settings: 120 min; series mostly up to 10 µM; activity change, negative = inhibition: at the top concentration.
Sequence of Histone-lysine N-methyltransferase NSD2 (Homo sapiens) (O96028 whole entry, looked up): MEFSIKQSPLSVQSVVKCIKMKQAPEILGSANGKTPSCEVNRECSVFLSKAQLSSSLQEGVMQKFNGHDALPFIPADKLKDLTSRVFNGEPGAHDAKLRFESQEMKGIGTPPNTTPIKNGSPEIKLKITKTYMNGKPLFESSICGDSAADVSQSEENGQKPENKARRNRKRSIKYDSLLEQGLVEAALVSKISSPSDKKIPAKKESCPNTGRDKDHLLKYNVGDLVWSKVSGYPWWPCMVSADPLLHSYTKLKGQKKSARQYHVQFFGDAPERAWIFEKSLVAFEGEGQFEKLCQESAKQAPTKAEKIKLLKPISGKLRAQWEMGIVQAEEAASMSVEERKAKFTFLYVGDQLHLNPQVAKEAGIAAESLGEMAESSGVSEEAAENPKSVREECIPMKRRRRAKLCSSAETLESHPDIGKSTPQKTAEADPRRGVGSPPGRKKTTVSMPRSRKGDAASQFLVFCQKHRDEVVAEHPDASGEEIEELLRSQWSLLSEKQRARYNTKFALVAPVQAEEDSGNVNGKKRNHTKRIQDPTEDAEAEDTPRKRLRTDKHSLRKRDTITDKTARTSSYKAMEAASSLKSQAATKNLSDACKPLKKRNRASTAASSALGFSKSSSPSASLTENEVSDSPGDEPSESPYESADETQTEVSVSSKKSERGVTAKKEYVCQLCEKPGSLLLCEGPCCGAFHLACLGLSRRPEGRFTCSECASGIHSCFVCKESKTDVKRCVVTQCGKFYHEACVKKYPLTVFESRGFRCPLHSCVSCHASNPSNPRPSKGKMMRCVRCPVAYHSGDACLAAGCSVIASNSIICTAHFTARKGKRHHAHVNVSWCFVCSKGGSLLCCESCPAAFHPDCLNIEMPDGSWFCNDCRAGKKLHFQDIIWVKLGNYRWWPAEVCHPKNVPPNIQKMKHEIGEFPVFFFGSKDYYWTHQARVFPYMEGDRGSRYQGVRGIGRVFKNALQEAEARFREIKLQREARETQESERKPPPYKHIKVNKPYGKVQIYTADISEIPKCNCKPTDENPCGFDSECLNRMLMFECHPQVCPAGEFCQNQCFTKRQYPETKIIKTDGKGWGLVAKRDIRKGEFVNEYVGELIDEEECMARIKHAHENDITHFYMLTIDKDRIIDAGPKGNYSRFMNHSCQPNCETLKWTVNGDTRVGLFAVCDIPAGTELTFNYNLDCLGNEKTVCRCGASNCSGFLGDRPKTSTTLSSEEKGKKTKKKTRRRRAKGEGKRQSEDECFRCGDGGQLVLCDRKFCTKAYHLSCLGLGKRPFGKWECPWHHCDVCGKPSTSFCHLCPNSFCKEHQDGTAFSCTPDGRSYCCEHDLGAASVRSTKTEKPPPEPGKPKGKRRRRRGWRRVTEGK

Activity change, negative = inhibition, inactive:
CCCCn1nnc(NC(=O)c2ccco2)n1 -1.6%
COc1ccccc1N1CCN(S(=O)(=O)CCNC(=O)c2ccc(Br)o2)CC1 6.82%
CCC(=O)N1CCN(c2ccc(Cl)cc2NC(=O)c2ccc(Br)o2)CC1 -3.46%
Nc1nc(COC(=O)c2ccco2)nc(Nc2ccccc2)n1 -2.2%
Cc1cc(C)n(-c2nc(NCC(C)O)c3c4c(sc3n2)COC(C)(C)C4)n1 (configuration not stated) 1.56%
CC(=O)C1=C(O)C(=O)N(CCc2c[nH]c3ccccc23)C1c1ccco1 (configuration not stated) 3.52%
Oc1cccc2c(NC(=S)Nc3ccc(OC(F)F)cc3)cccc12 -10.1%
COc1ccc(-c2nnc(SCC(=O)c3ccc(O)cc3O)o2)cc1 1.31%
CCCc1cc(=O)[nH]c(SCc2cc(=O)oc3cc(C)c(C(C)C)cc23)n1 1.35%
CC(=O)c1ccc(N2CCN(C(=O)[C@H](C)NC(=O)c3ccccc3Cl)CC2)cc1 -2.29%
COc1cc(-c2nnn(Cc3ccccc3C)n2)cc(OC)c1OC -0.317%
O=C1Nc2cc(C(=O)N3CCC(N4CCCCC4)CC3)ccc2S/C1=C\c1ccccc1 -12.6%
CCCc1[nH]n(-c2nc3ccccc3s2)c(=O)c1C=NCCCN(CC)CC -8.45%
O=C(CSc1ccc(-c2cccnc2)nn1)N1CCCC1 3.73%
CCn1c(-c2cc3c(C(F)(F)F)nn(C)c3s2)n[nH]c1=S -2.33%
Cc1ccc(Sc2ncccc2C(N)=O)cc1 -2.36%
Cc1cc(C)cc(NC(=O)C2C3C=CC4(O3)C2C(=O)N(CCCN2CCCC2)C4C(=O)NC2CCCC(C)C2C)c1 (configuration not stated) 1.04%
CCOC(=O)Cn1ncc(-c2ccccc2)c1N -2.26%
Cc1cc(-c2ccc(C)c(S(=O)(=O)N3CCN(c4ccccn4)CC3)c2)on1 -3.06%
C/C(=C\C(=O)c1ccccc1)Nc1ccc(O)cc1 1.87%
Clc1cccc(N2CCN(CCCN3CCN(c4ccccc4)CC3)CC2)c1 -6.37%
Fc1ccccc1NC(=S)Nc1cccc2cnccc12 -0.635%
